This is an account of results in PubChem BioAssay AID1508642 (National Center for Advancing Translational Sciences (NCATS), 2021).

Screen size: about 43,000 compounds; about 200 (0.47%) were called active. Another 12% or so got no clear call; they are omitted. Many of the other results were omitted from the sample, so actives are more common in it than they were. Values without a mark were called inactive. Calls follow the shape of the dose curve; as a rule, active = well fitted cell-killing curve with a large enough effect; inconclusive = small, poorly fitted or top-dose-only effect, or effect the other way; inactive = flat fitted curve, though single readings scatter.
% is scaled to controls: 0 for no effect and ±100 for the full control effect; potency is read from the fitted curve at half-maximal effect.

The experiment can be described thus: Cell viability qHTS assay in S16 Pmp22-F2sN cells. Also: nearly all actives have a fitted effect of over 65% in size. The conditions noted are these: S16 Pmp22-F2sN Schwann cells (luciferase reporters placed in the Pmp22 gene) viability, CellTiter-Glo, 24 h; series mostly up to 57.5 µM; activity change, negative = cytotoxicity: at the top concentration. The source says:
Assay Provider: Jim Inglese Ph.D. National Center for Advancing Translational Science, National Institutes of Health, Rockville, MD CMT is a heterogeneous group of neurological disorders that affect approximately 1 in 2,500 people. In particular, the most common form of CMT, CMT1A is genetically linked to the duplication of the PMP22 gene which leads to Schwann cell overexpression, thus manifesting itself as a typical case of dose-sensitive diseases. To identify small molecule compounds that can mediate the expression of PMP22 we developed a phenotypic assay screening strategy by utilizing genome editing techniques to construct Schwann cell lines containing novel reporter technology to monitor the transcriptional or translational regulation of PMP22. For high sensitivity we use a bioluminescent reporter system embedded in the 3' UTR of the PMP22 gene (S16(c9) Pmp22-F2sN) to identify compounds that inhibit gene expression. […] We can further discriminate the effect of all transcriptionally active molecules on PMP22 translation or stability with an assay that incorporates a short NLuc peptide (HiBiT) at the C-terminus of expressed PMP22 (S16(f8) PMP22-HiBiT) allowing alpha complementation and luminescence detection of membrane-associated PMP22 protein. These assays were screened against the NCATS Sytravon Library Collection. Miniaturization of these assays to 1536-well plate format for quantitative high throughput screening (qHTS) yielded rich data sets immediately from the qHTS assay (S16(c9) Pmp22-F2sN), when compared with data from a cell viability assay (Cell TiterGlo) to identify compounds that decreased the output signals through cellular toxicity to streamline the selection process of actives for subsequent characterization using the HiBiT assay (S16(f8) PMP22-HiBiT).
Cell viability assay in S16 Pmp22-F2sN cells PROTOCOL TABLE (format as described by Inglese J, Shamu CE and Guy RK. 2007) SEQUENCE No. (e.g., 1, 2, 3, etc.); […] (e.g., Cells, Incubation, Reagent, etc.); VALUE and DESCRIPTION. 1. Cells. Add 500-1,000 cells in 4 uL in growth media (DMEM High Glucose, No Phenol Red media + 10% heat-inactivated FBS + 1% Pen/Strep supplemented media) per well into Greiner 1536-well white/solid bottom high base, TC-treated plates. 2. Compounds. Library compounds and controls added at 23nL per well, transferred by Pin Tool. 3. Incubation. Incubate plates at 37C, 5% CO2, 95% RH for 24 h. 4. Reagent. Add 3uL CellTiter-Glo per well of Greiner 1536-well plates. 5. Incubation. Incubate plates at room temperature for 15 min., protect from light. 6. Detector. FLuc luminescence measured using CCD-based camera (Viewlux). NOTES (numbers refer to Sequence numbers above; values are from representative experiments) 6. Luminescence Read: Clear filter; Exposure = 1 sec, Gain = High, Speed = Slow, Binning = 2X REFERENCES: 1. Inglese J, Shamu CE and Guy RK, Reporting data from high throughput screening of small molecule libraries, Nature Chemical Biology, 2007, 3(8): 438-441. doi.org/10.1038/nchembio0807-438 2. Yasgar A, Shinn P, Jadhav A, Auld DS, Michael S, Zheng W, Austin CP, Inglese J and Simeonov A, Compound Management for Quantitative High-Throughput Screening. J. Assoc. Lab. Auto., 2008, 13: 79-89. doi: 10.1016/j.jala.2007.12.004
(In general: Quantitative high-throughput screening tests each substance at several concentrations.)
`CCCCN(CCCNC(=O)c1cc(Nc2ccccc2OC)nc2ccccc12)c1ccccc1`: the “activity change, negative = cytotoxicity” value is 9.74%.

Consider `COCCN(Cc1ccco1)C(=O)Cn1ncc2c([nH]c3ccccc32)c1=O`, for which the “activity change, negative = cytotoxicity” value is 0.904%.

For `COc1cccc(C(=O)NCc2ccc3c(c2)CCN3C(=O)c2ccncc2)c1`, the “activity change, negative = cytotoxicity” value is -2.11%.

For `COc1ccc(CCNC(=O)c2cn(C)c3ccc(S(=O)(=O)N(C)C4CCCCC4)cc3c2=O)cc1OC`, the “activity change, negative = cytotoxicity” value is -12.3%.

Consider `Cc1c(NS(=O)(=O)c2ccc(Cl)cc2)c(=O)n(-c2ccccc2)n1C`, for which the “activity change, negative = cytotoxicity” value is 3.6%.

With `CCOc1ccc(CNC(=O)c2cc(-c3ccc(Cl)s3)nc3ccccc23)cc1`, the “activity change, negative = cytotoxicity” value was 8.53%.

Turning to `Cc1nnc(SCc2cc(=O)c3cc(F)ccc3[nH]2)n1C`, the “activity change, negative = cytotoxicity” value was 12.3%.

`Cc1ccsc1CN(C(=O)c1oc2ccc(Br)cc2c1C)C1CCS(=O)(=O)C1` (stereo unspecified): the “activity change, negative = cytotoxicity” value is -28.5%.

For the compound `COC(=O)c1ccc(-c2nc3cc(NC(C)=O)ccc3o2)cc1`, the “activity change, negative = cytotoxicity” value is 5.12%.

`Cc1ccc2nc(CN3CCN(S(=O)(=O)c4ccc(C)c(C)c4)CC3)oc2c1`: the “activity change, negative = cytotoxicity” value was 10.1%.

In the case of `Cc1cccc(C)c1Nc1c(-c2ccccc2O)nc2ncccn12`, the “activity change, negative = cytotoxicity” value is -10.5%.

For the compound `CCN1CCC(N(Cc2ccc(F)cc2)C(=O)Nc2cc(C)ccc2C)CC1`, the “activity change, negative = cytotoxicity” value is -12.8%.

For the compound `COc1cccc2cc(-c3nc(Cl)c4c5c(sc4n3)CC(C)CC5)c(=O)oc12` (stereo unspecified), the “activity change, negative = cytotoxicity” value is 6.33%.

Consider `CCOc1ccc(C(NC(=O)c2cc(OC)c(OC)c(OC)c2)c2cc(Cl)c3cccnc3c2O)cc1` (stereo unspecified), for which the Potency was 1.78 µM (active).

Take `COc1ccc(CN2CCc3nc(Nc4ccccc4)ncc3C2)c(OC)c1OC`: the “activity change, negative = cytotoxicity” value is -0.963%.

As for `CC(C)Oc1ccc(CNC(=O)C2CCN(c3nc4ccccc4n(C)c3=O)CC2)cc1`, the “activity change, negative = cytotoxicity” value was 8.64%.

On to `Cc1ccc(N(CC(=O)NCc2ccc(Cl)cc2)S(=O)(=O)N(C)C)cc1`, for which the “activity change, negative = cytotoxicity” value is 13.9%.

On to `Cc1cccc(OCC(=O)N(Cc2ccc(C(C)C)cc2)Cc2ccco2)c1C`, for which the “activity change, negative = cytotoxicity” value is -22%.

Take `CC(=O)N1CCCc2cc(S(=O)(=O)N3CCCC(C(=O)NCc4ccc(Cl)cc4)C3)ccc21` (stereo unspecified): the “activity change, negative = cytotoxicity” value was -24.1%.

`Cc1cccc(N2CCN(C(=O)c3cnc(N4CCCC4)nc3C)CC2)c1C`: the “activity change, negative = cytotoxicity” value was -0.0488%.

`CCOc1ccc(NC(=O)CCC(=O)N2CC(C)Oc3ccc(C)cc32)cc1` (stereo unspecified): the “activity change, negative = cytotoxicity” value is 6.01%.

Turning to `CCCCS(=O)(=O)c1oc(-c2cccs2)nc1S(=O)(=O)c1ccccc1`, the Potency is 2.51 µM (active).

As to `CN(CC(=O)Nc1ccccc1F)S(=O)(=O)c1ccc2c(c1)c(=O)n(C)c(=O)n2C`, the “activity change, negative = cytotoxicity” value was 15.6%.

Turning to `O=C(NCC12CC3CC(CC(C3)C1)C2)c1cc2nc(-c3ccccc3)cc(C(F)(F)F)n2n1`, the “activity change, negative = cytotoxicity” value was 14.3%.

As for `COC(=O)c1c(NC(=O)C(C)Oc2ccc(Cl)c(C)c2)sc(C)c1C` (stereo unspecified), the “activity change, negative = cytotoxicity” value is 0.0514%.

Regarding `Cc1ccccc1NC(=O)c1cc2c([nH]c1=O)CC(C)(C)CC2=O`, the “activity change, negative = cytotoxicity” value is 10.8%.

With `O=C(CC1C(=O)N(c2ccccc2)C(=O)N1CCc1cccs1)Nc1ccc(F)cc1` (stereo unspecified), the “activity change, negative = cytotoxicity” value was -17.5%.

As for `Cc1ccc(NC(=O)Cn2nnc3sc4c(c3c2=O)CCC(C)C4)cc1` (stereo unspecified), the “activity change, negative = cytotoxicity” value was 10.1%.

As to `CC(=O)c1ccc(NC(=O)CCc2nc(-c3ccc(C)cc3)no2)cc1`, the “activity change, negative = cytotoxicity” value was -13.9%.

Consider `CCNS(=O)(=O)c1ccc(NC(=O)CSc2nc(-c3ccco3)cc(C(F)(F)F)n2)cc1`, for which the “activity change, negative = cytotoxicity” value was -17.6%.

With `CC(=O)N1CCCc2cc(S(=O)(=O)N3CCCC(C(=O)N4CCN(c5cccc(Cl)c5)CC4)C3)ccc21` (stereo unspecified), the Potency was 25.1 µM (active).

For `CC1=C(C(=O)Nc2ccccc2)C(c2ccc(C)cc2)n2nc(SCc3ccccc3C)nc2N1` (stereo unspecified), the “activity change, negative = cytotoxicity” value was 3.66%.

As to `COc1ccc(CC(=O)NCCc2sc3nc(-c4ccc(OC)cc4)nn3c2C)cc1`, the “activity change, negative = cytotoxicity” value is -14.4%.

For `COC(=O)c1ccc(NC(=O)CSc2n[nH]c(-c3ccccc3)n2)cc1`, the “activity change, negative = cytotoxicity” value was 13.3%.

Regarding `CCN(CCCNC(=O)Cn1ncc2c3ccccc3n(C)c2c1=O)Cc1ccccc1`, the “activity change, negative = cytotoxicity” value is 3.84%.

`COC(=O)c1ccc(NC(=O)c2cc(S(=O)(=O)N3CCC(C)CC3)cn2C)cc1`: the “activity change, negative = cytotoxicity” value was -14.5%.

For the compound `COc1ccccc1NC(=O)c1sc2nc(C)c(C(=O)Nc3ccc(Cl)cc3)c(-c3ccc(Br)cc3)c2c1N`, the Potency is 14.1 µM (active).

Take `CCOc1ccc(NC(=O)Cn2cc(C(=O)c3ccc(C)cc3)c(=O)c3cc4c(cc32)OCCO4)cc1`: the “activity change, negative = cytotoxicity” value is -0.757%.

Take `COc1ccc(N2CCN(S(=O)(=O)c3ccc(-c4coc(C)n4)cc3)CC2)cc1`: the “activity change, negative = cytotoxicity” value is -6.43%.

As for `Cc1cccc(C(=O)N2c3nc(-c4ccco4)nn3C3(CCCCC3)[C@@H]3CCCC[C@@H]32)c1`, the “activity change, negative = cytotoxicity” value was 3.56%.

On to `Cc1ccc(Nc2c(-c3ccc(Cl)cc3)nc3sccn23)c(C)c1`, for which the “activity change, negative = cytotoxicity” value was 28.2%.

As to `Cc1c(CNC2CCCCC2)c(C(=O)O)c(C)n1Cc1cccc(Cl)c1`, the “activity change, negative = cytotoxicity” value was 22.4%.

For `CCOc1ccccc1NC(=O)Cn1c(=O)n(Cc2ccccc2)c(=O)c2c(C)c(C(=O)N(C)C)sc21`, the “activity change, negative = cytotoxicity” value is 5.8%.

As for `Cn1c(=O)[nH]c(=O)c2c1nc(NCCc1ccccc1)n2Cc1ccc(F)cc1`, the “activity change, negative = cytotoxicity” value was -27.5%.

For `Cc1c(C)n(Cc2ccc(Cl)cc2)c2ccc(C(=O)NCCc3ccc(S(N)(=O)=O)cc3)cc12`, the “activity change, negative = cytotoxicity” value was -7.69%.

For the compound `Cc1cccc(-n2ncc(C(=O)N3CCc4ccccc4C3)c2C2CCN(C(=O)OC(C)(C)C)CC2)c1`, the “activity change, negative = cytotoxicity” value is -9.84%.
